Data as given in PubChem BioAssay AID602399 (Sanford-Burnham Center for Chemical Genomics, 2012).
“And” between values parts separate entries of the source, which are not always exact repeats. Equal entries are not always repeated. Hit rate of the full screen: of about 360,000 compounds, about 2,800 (0.78%) were called active. No stated cut-off is given here; in the data, active means inhibition above about 26%; inactive means the rest. Shown is part of a subset that was picked to be rich in actives. The source holds several records for some structures; these can differ, active in one and inactive in another.

Each molecule was assayed on Nicotinate-nucleotide adenylyltransferase NadD (Staphylococcus aureus N315) (assay: inhibitors of S. aureus NadD, primary screen, biochemical, colorimetric, uHTS (AID 602399)). Settings: purified NadD enzyme, colorimetric absorbance read-out; at 20 µM; stronger effect = higher value.
For COc1cccc(-n2c(=S)sc3c(=O)n(-c4ccccc4C)c(SCC(=O)O)nc32)c1, the inhibition was -0.498% (inactive).
With CCOc1ccc2nc(N3CCCN(C(=O)Nc4ccccc4C)CC3)c(C#N)cc2c1 the inhibition was 36.8% (active).
With C[C@H]1CC[C@]2(O[C@@H](CCO)C[C@@H](O)[C@@H]2O)O1 the inhibition was 0.758% (inactive).
For CCCCCCCC1(C)NC(=O)N(CC(=O)Nc2cc(C)on2)C1=O (centres undefined), the inhibition was -7.34% (inactive).
With C/C=C/C=C/C(=O)O the inhibition was 2.73% (inactive).
COc1ccc(-c2nc3cc(C)ccn3c2NC2CCCCC2)cc1SC1CCCCC1 was tested, and the inhibition was 17% (inactive) and 21% (inactive).
In the case of Cc1ccc(NC(=O)COc2ccc(-n3ccnc3)cc2)cc1Cl, the inhibition was -3.03% (inactive).
O=c1oc(-c2ccccc2NS(=O)(=O)c2ccc(Cl)cc2)nc2ccccc12 was tested, and the inhibition was 10.9% (inactive).
For Cc1cc(O)c(Sc2ccccc2)c(=O)o1, the inhibition was -2.78% (inactive).
O=C(O)C1=NN(c2c(F)c(F)cc(F)c2F)C(=O)CC1 was tested, and the inhibition was -2.16% (inactive).
CC(C)C(c1nnnn1C1CCCC1)N1CCN(c2ccccc2F)CC1 (centres undefined) was tested, and the inhibition was -3.03% (inactive).
CCCCNS(=O)(=O)c1ccc(S(=O)(=O)n2cnc3ccccc32)cc1 was tested, and the inhibition was 0.725% (inactive).
In the case of CC(=O)c1c(C)[nH]c(C(=O)OCC(=O)Nc2sc3c(c2C#N)CCCC3)c1C, the inhibition was 6.3% (inactive).
In the case of CN1CC(=O)N=C1N, the inhibition was -3.38% (inactive) and -0.141% (inactive).
In the case of Cc1ccc(Cn2c(C)nc3c(c2=O)c2nc4ccccc4nc2n3Cc2ccco2)cc1, the inhibition was 49% (active).
For COc1ccc(N2CCN(c3ccc([N+](=O)[O-])nc3)CC2)cc1, the inhibition was 1.06% (inactive).
CC1CCN(C(=S)NC2CC3CCC2C3)CC1 (centres undefined) was tested, and the inhibition was 1.51% (inactive).
Cc1cc(C)c(C2C3=C(Nc4c2c(C)nn4-c2ccccn2)c2ccccc2C3=O)c(C)c1 (centres undefined) was tested, and the inhibition was 33.2% (active).
For CCOC(=O)c1c(NC(=O)NC(C)(C)C)sc2c1CCN(C)C2, the inhibition was 0.728% (inactive).
With CCCCN(C=O)c1c(CC)nc2c(OCc3ccccc3C(=O)OC)cccn12 the inhibition was 3.2% (inactive).
Cc1nc(N2CCN(c3ccccn3)CC2)c2c(C)c(C(=O)Nc3ccc(F)c(Cl)c3)sc2n1 was tested, and the inhibition was 29.5% (active).
In the case of CON(C)S(=O)(=O)c1ccc2c(c1)NC(=O)C1CCCN21 (centres undefined), the inhibition was 10.3% (inactive).
With FC(F)(F)c1ccnc(Oc2ccc(C3=NCCS3)cc2)c1 the inhibition was -2.78% (inactive).
For CC(=O)NS(=O)(=O)c1ccc(N/C(N)=N/c2nc(C)cc(C)n2)cc1, the inhibition was 4.03% (inactive).
COc1ccccc1OCCOc1ccc(/C=C2\C(=N)N3N=C(C)SC3=NC2=O)cc1 was tested, and the inhibition was 29% (active).
With NNC(=O)c1ccc(COCC(F)(F)C(F)F)cc1 the inhibition was 0.345% (inactive).
COC(=O)/C=C\C(=O)Nc1cccc([N+](=O)[O-])c1 was tested, and the inhibition was 7.18% (inactive).
With Cc1cc(C=O)c(C)n1-c1ccc(NC2CCCCC2)c([N+](=O)[O-])c1 the inhibition was 0.0872% (inactive).
Cc1noc(/C=C/c2ccco2)c1S(=O)(=O)N1CCC(C(=O)N2CCc3ccccc32)CC1 was tested, and the inhibition was 31.6% (active).
For COc1ccc(-c2nc3cnccn3c2NC2CCCCC2)cc1-c1cccc(Cl)c1, the inhibition was 33.8% (active) and 14.3% (inactive).
With CCCCC(=O)Nc1nc(C)c(-c2csc(Nc3ccc(Cl)cc3)n2)s1 the inhibition was 20.5% (inactive).
With Cc1noc(C)c1S(=O)(=O)N(C)C[C@H]1Oc2ccc(NC(=O)C3CCCCC3)cc2C(=O)N([C@H](C)CO)C[C@@H]1C the inhibition was -4.63% (inactive).
C=C(C)CNC(=S)N/N=C/c1ccccc1OCC(=O)O was tested, and the inhibition was 11.3% (inactive).
With O=c1[nH]c(CSc2ncc(-c3ccc(F)cc3)n2Cc2ccco2)nc2ccccc12 the inhibition was 1.31% (inactive).
For Cc1c(CN2CCCCC2)c(O)n(CCO)c(=O)c1C#N, the inhibition was -2.39% (inactive).
For O=C(c1ccccc1)N1CCN(C(=O)c2cc3nc(-c4ccccc4)cc(C(F)(F)F)n3n2)CC1, the inhibition was 2.29% (inactive).
For CCCCc1ccc(S(=O)(=O)NC(=O)C2(C)CCN2C(=O)c2c(C)noc2C)cc1 (centres undefined), the inhibition was -0.915% (inactive).
Cc1cc(C(=O)NNS(=O)(=O)c2ccccc2C(F)(F)F)nn1C(C)(C)C was tested, and the inhibition was -0.0808% (inactive).
In the case of CCC(C(=O)OC)n1cnc2c(oc3ccccc32)c1=O (centres undefined), the inhibition was -0.579% (inactive).
Nc1cccnc1Sc1ccccc1 was tested, and the inhibition was -5.1% (inactive).
In the case of CN(C)Cc1c(C(=O)N/N=C/c2ccccc2OCc2ccc(F)cc2)nnn1-c1nonc1N, the inhibition was 5.11% (inactive).
With Cc1ccc(NS(=O)(=O)c2cc3c(cc2Br)NC(=O)CO3)cc1C the inhibition was -3.42% (inactive).
With CCOc1ccc2nc(/N=C/c3nc(-c4ccccc4)oc3O)sc2c1 the inhibition was 37% (active).
For CC1Cc2[nH][nH]c(=O)c2C(C2CC2)O1 (centres undefined), the inhibition was -3.07% (inactive).
